Laboratory results taken from paper PMC7862700, “An all-to-all approach to the identification of sequence-specific readers for epigenetic DNA modifications on cytosine”.

What was measured:
Test in all cases: DAPPL (digital affinity profiling via proximity ligation, sequencing); 10 mM Tris-HCl pH 7.5, 50 mM NaCl, 1 mM DTT, 4% glycerol, room temperature, 30 min; GST-TFs on glutathione beads, 16-mer random dsDNA library, 0.1% formaldehyde crosslink after washing; high values mean tight binding
Details in all cases: protein: recombinant; tags: N-terminal GST; dsDNA, one strand shown
[1] = biological target: T1, ERF (Homo sapiens, UniProt P50548 1-548)
T1 sequence: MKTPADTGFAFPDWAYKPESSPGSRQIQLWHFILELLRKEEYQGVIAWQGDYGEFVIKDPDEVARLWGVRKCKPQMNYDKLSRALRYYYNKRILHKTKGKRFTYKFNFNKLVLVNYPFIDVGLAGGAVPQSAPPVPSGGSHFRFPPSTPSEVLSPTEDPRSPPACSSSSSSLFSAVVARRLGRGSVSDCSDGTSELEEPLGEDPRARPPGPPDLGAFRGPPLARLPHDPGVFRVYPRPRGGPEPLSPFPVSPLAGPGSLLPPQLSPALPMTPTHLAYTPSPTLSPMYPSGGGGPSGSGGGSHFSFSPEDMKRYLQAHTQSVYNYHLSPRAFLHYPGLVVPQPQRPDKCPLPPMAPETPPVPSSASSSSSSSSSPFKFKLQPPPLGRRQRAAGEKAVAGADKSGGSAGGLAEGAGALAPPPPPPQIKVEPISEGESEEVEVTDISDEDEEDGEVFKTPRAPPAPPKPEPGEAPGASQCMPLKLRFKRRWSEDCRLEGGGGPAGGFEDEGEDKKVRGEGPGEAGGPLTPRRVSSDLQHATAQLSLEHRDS
Method in brief: (§1)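 Binding signal is given per hexamer as its read frequency for a factor divided by its frequency in the tag-only sample. GST-fused human transcription factors were expressed in yeast, captured on glutathione beads, barcoded with DNA and pooled with that sample, then incubated with 200 nmole of a 16-mer random double-stranded DNA library in Tris/NaCl/DTT/glycerol buffer for 30 min at room temperature. The pools were then washed, crosslinked, proximity-ligated, amplified by PCR and sequenced on an Illumina NextSeq500.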

[2] = biological target: T2, ETV3L (Homo sapiens, UniProt Q6ZN32 1-361)
T2 sequence: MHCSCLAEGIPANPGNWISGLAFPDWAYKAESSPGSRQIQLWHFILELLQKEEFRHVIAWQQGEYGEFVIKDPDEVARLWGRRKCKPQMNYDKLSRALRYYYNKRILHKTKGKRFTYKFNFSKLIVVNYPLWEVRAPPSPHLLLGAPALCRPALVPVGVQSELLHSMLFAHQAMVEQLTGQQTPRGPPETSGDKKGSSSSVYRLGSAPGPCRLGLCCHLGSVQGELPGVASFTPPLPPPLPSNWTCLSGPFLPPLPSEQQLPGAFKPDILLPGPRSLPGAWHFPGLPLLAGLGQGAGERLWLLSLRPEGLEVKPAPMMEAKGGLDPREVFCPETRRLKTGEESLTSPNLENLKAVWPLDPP
Method in brief: as §1

[3] = biological target: T3, ETS2 (Homo sapiens, UniProt P15036 1-469)
T3 sequence: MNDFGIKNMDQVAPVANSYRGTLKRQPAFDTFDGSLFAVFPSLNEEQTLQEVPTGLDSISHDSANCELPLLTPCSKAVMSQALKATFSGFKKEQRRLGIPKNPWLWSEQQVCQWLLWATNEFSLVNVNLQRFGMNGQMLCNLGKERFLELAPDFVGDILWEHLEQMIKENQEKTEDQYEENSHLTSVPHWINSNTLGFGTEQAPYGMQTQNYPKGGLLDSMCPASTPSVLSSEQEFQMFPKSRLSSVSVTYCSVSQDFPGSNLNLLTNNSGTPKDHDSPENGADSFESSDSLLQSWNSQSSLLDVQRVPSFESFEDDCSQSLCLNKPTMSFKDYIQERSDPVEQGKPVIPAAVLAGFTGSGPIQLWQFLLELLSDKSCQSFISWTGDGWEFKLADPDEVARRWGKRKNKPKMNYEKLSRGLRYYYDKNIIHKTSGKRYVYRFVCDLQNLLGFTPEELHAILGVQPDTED
Method in brief: as §1

[4] = biological target: T4, SPDEF (Homo sapiens, UniProt O95238 1-335)
T4 sequence: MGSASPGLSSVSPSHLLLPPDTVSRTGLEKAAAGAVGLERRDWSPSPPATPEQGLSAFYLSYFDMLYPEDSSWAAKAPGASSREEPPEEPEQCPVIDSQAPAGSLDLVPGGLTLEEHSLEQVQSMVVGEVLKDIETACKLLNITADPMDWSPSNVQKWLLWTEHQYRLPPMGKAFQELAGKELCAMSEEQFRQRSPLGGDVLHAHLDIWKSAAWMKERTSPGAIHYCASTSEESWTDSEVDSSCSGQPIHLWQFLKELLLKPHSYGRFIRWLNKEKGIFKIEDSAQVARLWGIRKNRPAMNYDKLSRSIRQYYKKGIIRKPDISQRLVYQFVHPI
Method in brief: as §1

[5] = biological target: T5, ETV7 (Homo sapiens, UniProt Q9Y603 1-341)
T5 sequence: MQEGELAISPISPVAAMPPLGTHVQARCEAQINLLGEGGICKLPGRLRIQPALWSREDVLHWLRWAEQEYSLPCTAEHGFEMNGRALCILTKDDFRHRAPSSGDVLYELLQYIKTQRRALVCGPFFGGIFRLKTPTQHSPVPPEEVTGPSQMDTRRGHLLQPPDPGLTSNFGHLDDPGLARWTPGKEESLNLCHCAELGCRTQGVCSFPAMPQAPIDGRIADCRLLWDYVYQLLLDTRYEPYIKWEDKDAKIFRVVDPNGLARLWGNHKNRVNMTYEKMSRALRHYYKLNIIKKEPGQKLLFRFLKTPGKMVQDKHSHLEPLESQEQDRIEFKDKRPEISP
Method in brief: as §1

[6] = biological target: T6, ELF5 (Homo sapiens, UniProt Q9UKW6-2 1-255)
T6 sequence: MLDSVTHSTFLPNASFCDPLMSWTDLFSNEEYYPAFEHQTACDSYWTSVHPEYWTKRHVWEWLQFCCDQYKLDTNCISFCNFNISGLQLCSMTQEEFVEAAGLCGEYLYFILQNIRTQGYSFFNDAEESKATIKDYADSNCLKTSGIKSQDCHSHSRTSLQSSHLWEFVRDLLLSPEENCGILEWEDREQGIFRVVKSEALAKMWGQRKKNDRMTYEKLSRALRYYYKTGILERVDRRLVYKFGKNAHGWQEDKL
Method in brief: as §1

[7] = biological target: T7, ETV3 (Homo sapiens, UniProt P41162-2 1-143)
T7 sequence: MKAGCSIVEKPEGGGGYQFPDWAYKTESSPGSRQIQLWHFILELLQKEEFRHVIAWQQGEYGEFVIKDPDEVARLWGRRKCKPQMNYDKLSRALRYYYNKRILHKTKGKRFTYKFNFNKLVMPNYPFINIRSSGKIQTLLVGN
Method in brief: as §1

[8] = biological target: ETV6 (Homo sapiens, UniProt P41212 1-452)
Method in brief: as §1

Sequence of ETV6 (P41212 whole entry): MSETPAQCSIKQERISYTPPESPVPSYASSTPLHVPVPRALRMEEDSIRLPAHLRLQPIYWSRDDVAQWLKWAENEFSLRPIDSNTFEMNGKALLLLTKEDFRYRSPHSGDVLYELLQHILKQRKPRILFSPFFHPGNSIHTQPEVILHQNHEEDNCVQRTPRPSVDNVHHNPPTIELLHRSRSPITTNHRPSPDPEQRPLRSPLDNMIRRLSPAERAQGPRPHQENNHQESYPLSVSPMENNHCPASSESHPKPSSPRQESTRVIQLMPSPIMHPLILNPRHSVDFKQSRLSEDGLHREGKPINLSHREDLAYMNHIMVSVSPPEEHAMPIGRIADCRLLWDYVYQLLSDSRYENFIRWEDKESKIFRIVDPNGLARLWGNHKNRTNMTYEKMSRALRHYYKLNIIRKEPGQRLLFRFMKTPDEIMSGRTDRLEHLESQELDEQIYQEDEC

| Sequence | binding signal [1] | binding signal [2] | binding signal [3] | binding signal [4] | binding signal [5] | binding signal [6] | binding signal [7] | binding signal [8] |
| --- | --- | --- | --- | --- | --- | --- | --- | --- |
| TACCGC | 1.1 fold enrichment (6-mer frequency, TF over GST control) | 1.14 fold enrichment (6-mer frequency, TF over GST control) | 1.05 fold enrichment (6-mer frequency, TF over GST control) | 1.17 fold enrichment (6-mer frequency, TF over GST control) | 1.13 fold enrichment (6-mer frequency, TF over GST control) | 1.08 fold enrichment (6-mer frequency, TF over GST control) | 1.12 fold enrichment (6-mer frequency, TF over GST control) | 1.04 fold enrichment (6-mer frequency, TF over GST control) |
| CACACA | 1.16 fold enrichment (6-mer frequency, TF over GST control) | 1.22 fold enrichment (6-mer frequency, TF over GST control) | 1.14 fold enrichment (6-mer frequency, TF over GST control) | 1.07 fold enrichment (6-mer frequency, TF over GST control) | 1.1 fold enrichment (6-mer frequency, TF over GST control) | 1.06 fold enrichment (6-mer frequency, TF over GST control) | 1.1 fold enrichment (6-mer frequency, TF over GST control) | 1.18 fold enrichment (6-mer frequency, TF over GST control) |
| CGTACC | 1.12 fold enrichment (6-mer frequency, TF over GST control) | 1.13 fold enrichment (6-mer frequency, TF over GST control) | 1.15 fold enrichment (6-mer frequency, TF over GST control) | 1.17 fold enrichment (6-mer frequency, TF over GST control) | 1.1 fold enrichment (6-mer frequency, TF over GST control) | 1.19 fold enrichment (6-mer frequency, TF over GST control) | 1.03 fold enrichment (6-mer frequency, TF over GST control) | 1.16 fold enrichment (6-mer frequency, TF over GST control) |
| ATTCTT | 1.3 fold enrichment (6-mer frequency, TF over GST control) | 1.46 fold enrichment (6-mer frequency, TF over GST control) | 1.41 fold enrichment (6-mer frequency, TF over GST control) | 1.34 fold enrichment (6-mer frequency, TF over GST control) | 1.54 fold enrichment (6-mer frequency, TF over GST control) | 1.4 fold enrichment (6-mer frequency, TF over GST control) | 1.48 fold enrichment (6-mer frequency, TF over GST control) | 1.46 fold enrichment (6-mer frequency, TF over GST control) |
| TCCTTA | 1.43 fold enrichment (6-mer frequency, TF over GST control) | 1.7 fold enrichment (6-mer frequency, TF over GST control) | 1.6 fold enrichment (6-mer frequency, TF over GST control) | 1.75 fold enrichment (6-mer frequency, TF over GST control) | 1.59 fold enrichment (6-mer frequency, TF over GST control) | 2.6 fold enrichment (6-mer frequency, TF over GST control) | 1.74 fold enrichment (6-mer frequency, TF over GST control) | 1.63 fold enrichment (6-mer frequency, TF over GST control) |
| ACTCCT | 1.45 fold enrichment (6-mer frequency, TF over GST control) | 1.54 fold enrichment (6-mer frequency, TF over GST control) | 1.52 fold enrichment (6-mer frequency, TF over GST control) | 1.42 fold enrichment (6-mer frequency, TF over GST control) | 1.52 fold enrichment (6-mer frequency, TF over GST control) | 1.42 fold enrichment (6-mer frequency, TF over GST control) | 1.43 fold enrichment (6-mer frequency, TF over GST control) | 1.42 fold enrichment (6-mer frequency, TF over GST control) |
| GAAGTA | 1.79 fold enrichment (6-mer frequency, TF over GST control) | 1.79 fold enrichment (6-mer frequency, TF over GST control) | 2.08 fold enrichment (6-mer frequency, TF over GST control) | 2.1 fold enrichment (6-mer frequency, TF over GST control) | 2.08 fold enrichment (6-mer frequency, TF over GST control) | 2.34 fold enrichment (6-mer frequency, TF over GST control) | 2.11 fold enrichment (6-mer frequency, TF over GST control) | 2.52 fold enrichment (6-mer frequency, TF over GST control) |
| TAACGA | 1.03 fold enrichment (6-mer frequency, TF over GST control) | 1.04 fold enrichment (6-mer frequency, TF over GST control) | 1.12 fold enrichment (6-mer frequency, TF over GST control) | 1.16 fold enrichment (6-mer frequency, TF over GST control) | 1.1 fold enrichment (6-mer frequency, TF over GST control) | 1.06 fold enrichment (6-mer frequency, TF over GST control) | 1.06 fold enrichment (6-mer frequency, TF over GST control) | 1.08 fold enrichment (6-mer frequency, TF over GST control) |
| CAACGA | 1.05 fold enrichment (6-mer frequency, TF over GST control) | 1.08 fold enrichment (6-mer frequency, TF over GST control) | 1.11 fold enrichment (6-mer frequency, TF over GST control) | 1.01 fold enrichment (6-mer frequency, TF over GST control) | 1.05 fold enrichment (6-mer frequency, TF over GST control) | 1.01 fold enrichment (6-mer frequency, TF over GST control) | 1.07 fold enrichment (6-mer frequency, TF over GST control) | 1.04 fold enrichment (6-mer frequency, TF over GST control) |
| TGTCTC | 1.2 fold enrichment (6-mer frequency, TF over GST control) | 1.3 fold enrichment (6-mer frequency, TF over GST control) | 1.26 fold enrichment (6-mer frequency, TF over GST control) | 1.33 fold enrichment (6-mer frequency, TF over GST control) | 1.16 fold enrichment (6-mer frequency, TF over GST control) | 1.26 fold enrichment (6-mer frequency, TF over GST control) | 1.21 fold enrichment (6-mer frequency, TF over GST control) | 1.22 fold enrichment (6-mer frequency, TF over GST control) |
| AATTTT | 1.36 fold enrichment (6-mer frequency, TF over GST control) | 1.3 fold enrichment (6-mer frequency, TF over GST control) | 1.23 fold enrichment (6-mer frequency, TF over GST control) | 1.22 fold enrichment (6-mer frequency, TF over GST control) | 1.14 fold enrichment (6-mer frequency, TF over GST control) | 1.23 fold enrichment (6-mer frequency, TF over GST control) | 1.2 fold enrichment (6-mer frequency, TF over GST control) | 1.13 fold enrichment (6-mer frequency, TF over GST control) |
| AATCCG | 1.5 fold enrichment (6-mer frequency, TF over GST control) | 1.6 fold enrichment (6-mer frequency, TF over GST control) | 1.7 fold enrichment (6-mer frequency, TF over GST control) | 2.04 fold enrichment (6-mer frequency, TF over GST control) | 1.51 fold enrichment (6-mer frequency, TF over GST control) | 1.74 fold enrichment (6-mer frequency, TF over GST control) | 1.66 fold enrichment (6-mer frequency, TF over GST control) | 1.49 fold enrichment (6-mer frequency, TF over GST control) |
